Compound activity deposited in PubChem BioAssay by National Center for Advancing Translational Sciences (NCATS).
Shown are actives, neighbours in structure and some others; about 2.9% of the full set was active somewhere.
D3 antag: D3 dopamine receptor (human) antagonism | P35462 | D3R cells, DiscoveRx beta-arrestin luminescence, antagonist mode; active compounds read low | max response, negative = inhibition, % | 360,000 compounds, 2.5% hits | AID 652054; in the data active = max response below about -50%; inconclusive = no clear call, values can overlap the other calls; also: % is scaled to controls: 0 for no effect and ±100 for the full control effect
Target sequence (P35462 whole entry, looked up): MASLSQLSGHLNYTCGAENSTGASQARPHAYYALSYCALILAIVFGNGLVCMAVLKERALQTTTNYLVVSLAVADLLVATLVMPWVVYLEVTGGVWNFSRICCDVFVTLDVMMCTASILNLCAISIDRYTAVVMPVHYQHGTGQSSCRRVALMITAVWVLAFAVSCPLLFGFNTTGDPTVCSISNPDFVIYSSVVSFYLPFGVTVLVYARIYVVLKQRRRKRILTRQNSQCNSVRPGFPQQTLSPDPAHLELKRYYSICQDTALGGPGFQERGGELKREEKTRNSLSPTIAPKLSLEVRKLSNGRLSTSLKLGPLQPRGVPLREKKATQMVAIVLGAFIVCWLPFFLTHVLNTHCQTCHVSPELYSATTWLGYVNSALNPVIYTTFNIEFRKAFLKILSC
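Cells plated overnight at 1500 cells/well, then exposed to library compounds with dopamine controls for 90 minutes at 37 degrees C. DiscoveRx reagent added for 30–60 minutes at room temperature; luminescence read, quantitative HTS format.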
D3 ag: activates the human D3 dopamine receptor; P35462; D3R DiscoveRx beta-arrestin cells, luminescence, 90 min; max activation, %; 410,000 compounds, 0.58% hits; in the data active = max activation above about 30%; also: 0% is about no effect
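Agonist mode: compounds and dopamine controls were applied to plated cells for 90 min at 37 degrees C after an overnight attachment at 1500 cells/well. Luminescent read-out followed 30 - 60 minutes at room temperature with DiscoveRx detection reagent.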
a7 integrin act: integrin-mediated muscular dystrophy alleviation activation; 350,000 compounds, 0.064% hits; Potency, µM (titrated, usually from 38.3 µM), inactives show at the top dose activation, hits mostly activators; alpha7betagal myoblasts, beta-gal FDG fluorescence, 48 h; active = well fitted activation curve with a large enough effect; inconclusive = small, poorly fitted or top-dose-only effect; inactive = no such curve, though single readings can be large or run the other way;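 also: potency is read from the fitted curve at half-maximal effect; 100% = response of the positive control SU9516; nearly all actives have a fitted effect of over 60% in size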
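alpha7betagal+/- myoblasts (passage 13, 250/well) treated 48 h at 37C with compounds at 1:260 dilution of DMSO stock. Lysed, then beta-galactosidase activity read as FDG fluorescence (ex 480/em 540) after 30 min, with pre-read for autofluorescence.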
An asterisk follows results filed as active; ? = inconclusive; · = no result shown; ! = a repeat was not active.

SMILES	D3 antag	D3 ag	a7 integrin act
C=CCn1c(=O)c2c(nc(-n3nc(C)cc3C)n2C)n(C)c1=O	24	-5	1%
Cc1ccc(S(=O)(=O)N2CCC(C(=O)OCCOc3ccccc3)CC2)cc1C	20	-1	-13%
COc1ccc(C(=O)C2CCCN(S(=O)(=O)c3ccc(C(C)=O)cc3)C2)c(C)c1 (stereo unspecified)	9	4	-42%
Cc1cc(F)ccc1N1CCC(N2CCN(C(C)C)C(CCO)C2)CC1 (stereo unspecified)	-53*	-16	-40%
O=C(NCCCN1CCN(c2ccccc2)CC1)Nc1ccccc1C(F)(F)F	?	30*	-34%
Cc1ccc(CN2C(=O)COc3cc(NS(C)(=O)=O)ccc32)cc1	12	10	-3%
O=C(O)C1SCCN1S(=O)(=O)c1ccc2ccccc2c1 (stereo unspecified)	11	1	14%
CCN(CC)C(=S)SCC(=O)Nc1nc(-c2ccccc2)c(-c2ccccc2)o1	-10	-7	-34%
Cc1ccccc1S(=O)(=O)Cc1ccc(C(=O)NCCN2CCN(Cc3ccccc3)CC2)o1	-51*	-5	-15%
COc1cc(OC)cc(C(=O)Nn2cc(C(=O)Nc3c(F)cccc3F)c3ccccc3c2=O)c1	1	-9	0%
O=S(=O)(NCc1ccc(Cl)cc1)c1cnc[nH]1	-12	-2	21%
CCN1CCc2nc(SCC(=O)Nc3ccc(OC)cc3)c(C#N)cc2C1	-70*	9	-16%
CC(CCc1ccc(O)cc1)NCC(O)c1ccc(O)cc1 (stereo unspecified)	·	59*	·
CC1(C)Cc2cccc(OCC(O)CN3CCN(c4ccccn4)CC3)c2O1 (stereo unspecified)	0	10	7%
COc1cc(OC)nc(Nc2nc(C(N)c3ccccc3)cs2)n1 (stereo unspecified)	11	3	·
CC(=O)NC(C)(c1ccccc1)c1nc(-c2cncnc2)cs1 (stereo unspecified)	-60*	-14	·
Cc1onc(-c2ccccc2Cl)c1C(=O)Oc1cc(N)n(S(=O)(=O)c2ccc(F)cc2)n1	-11	-3	-17%
COc1ccc(C(=O)CN2C(=O)c3ccccc3S2(=O)=O)cc1	2	0	2%
COc1ccc(N2CCN(S(=O)(=O)CCNC(=O)C3CCCCC3)CC2)cc1	2	9	3%
COc1ccc2ccccc2c1-c1sc(Nc2ccccc2)n[n+]1-c1ccc(F)cc1	-80*	-62	-46%
CN(c1cccc(NS(=O)(=O)c2cccs2)c1)S(C)(=O)=O	5	1	35%
O=S(N1CCCCC1)C12CC3CC(CC(C3)C1)C2 (stereo unspecified)	5	4	8%
Cc1cc(=O)[nH]c(SCc2cccc(Br)c2)n1	80	-2	11%
Cn1c(CN2CCN(CC#N)CC2)c(C#N)c2ccccc21	-13	-1	-8%
Cc1ccc(C(=O)OCCN(C)Cc2ccccc2)cc1	-29	-9	?
SMILES	D3 antag	D3 ag	a7 integrin act
CCCC(=O)N1CCC1(C)C(=O)NS(=O)(=O)c1cccc(C)c1 (stereo unspecified)	-19	93*	·
O=C(CNC(=O)c1ccc(Cl)cc1)NC1CCCCC1	-59*	-19	15%
CN1c2ccccc2C(O)=C(C(=O)Nc2ccccc2)S1(=O)=O	9	0	8%
O=C(COC(=O)COc1ccccc1[N+](=O)[O-])Nc1ccccc1Br	13	-4	9%
COc1ccccc1N1CCN(C2CCCN(S(=O)(=O)c3cccc(Cl)c3)C2)CC1 (stereo unspecified)	?	-44	2%
Cc1ccc(NC(=O)N2CCC(C(=O)c3ccc(F)cc3)CC2)cc1	6	-4	-37%
CCC1(C)Cc2ccccc2-c2nc(NCCO)[nH]c(=O)c21 (stereo unspecified)	-52*	-7	19%
Cc1c2cnn(-c3ccccc3)c(=O)c2c(C)n1C(C)C(=O)Nc1ccccc1C(F)(F)F (stereo unspecified)	·	-3	·
Cc1cc(C)n(Cc2n[nH]c(=S)n2Cc2ccccc2)n1	49	-4	-5%
CC1CCN(CCCn2c(=S)[nH]c3ccc(N4CCOCC4)cc3c2=O)CC1	-81*	-55	-4%
O=C(NCc1ccncc1)c1cn(-c2ccccc2)nc1-c1cccnc1	-2	-1	-2%
Cc1ccsc1C1C(C#N)=C(N)Oc2n[nH]c(C)c21 (stereo unspecified)	0	-3	-14%
COc1c(Br)cc(Br)cc1C(=O)O	-13	37*	-2%
CC(O)(c1ccccc1)c1nc(-c2cc3ccccc3o2)cs1 (stereo unspecified)	-58*	-11	·
Cc1ccc(SCCOCCN2CCOCC2)cc1	-27	-10	11%
O=c1nc2ccccc2c2n1CC(CN1CCN(c3ccccc3F)CC1)N2 (stereo unspecified)	-69*	-16	22%
CC1C(=O)CC(c2ccccc2)N(C)C1c1ccccc1 (stereo unspecified)	-79*	-23	2%
COc1ccc2[nH]c3c(c2c1)CCN1C(=O)N([C@@H](C)C(=O)NC2CCCCC2C)C(=O)[C@]31C (stereo partly specified)	5	-6	1%
Cc1ccc(C(C)(C)C)cc1S(=O)(=O)Nc1ncnc2sccc12	-16	-17	8%
CCCN(CCC)C(=O)C(c1ccccc1)C1(O)CCCCC1 (stereo unspecified)	-13	-6	-23%
O=C(c1[nH]c(C(F)(F)F)nc1-c1ccccc1)N1CCCCC1	8	4	·
COc1ccc(C2=CC3=C(Br)C(=O)C(C)(OC(=O)c4ccco4)C(=O)C3=CO2)cc1 (stereo unspecified)	2	4	-16%
O=C(CNC(=O)c1ccccc1F)OCC(=O)N1CCCCC1	-3	1	-7%
COC(=O)c1c(NC(=O)Cc2cccs2)sc2c1CCCC2	?	1	-2%
Cc1ccc2nc(N(CCN(C)C)C(=O)C3CCN(S(=O)(=O)c4cccs4)CC3)sc2c1	-3	1	-28%
SMILES	D3 antag	D3 ag	a7 integrin act
O=C(C1CCN(S(=O)(=O)c2cnc[nH]2)CC1)N1CCn2c1nc1ccccc12	-118*	-36	-45%
CC(C)(C)c1ccc(OCCNC(=S)Nc2ccccc2)cc1	?	-5	8%
CCS(=O)(=O)N1CCC(C(=O)Oc2ccc(Cl)cc2)CC1	18	7	8%
COC(=O)C1CCN(Cc2cc(=O)oc3cc(C)c(Cl)cc23)CC1	4	95*	-16%
Cc1cccc(Cn2cnc3c(nnn3Cc3ccc(F)cc3)c2=O)c1	22	1	32%
CC1(C(=O)Nc2ccc3c(c2)OCO3)CCN1C(=O)Cc1ccc(-c2ccccc2)cc1 (stereo unspecified)	0	1	·
O=C1c2ccsc2SCCN1Cc1c(Cl)cccc1Cl	-61*	-2	?
COc1ccc(C(CNC(=O)COc2cccc(C)c2)N2CCCC2)cc1 (stereo unspecified)	-76*	-3	-17%
CCN(CC(=O)Nc1c(F)cccc1F)C(=O)CCSc1ccc(C)cc1	-10	-7	-22%
Cc1sc(NC(=O)CCCC(=O)O)c(C#N)c1C	-15	-3	0%
O=S(=O)(Nc1ccon1)c1ccc(F)c(F)c1	-81*	-6	0%
COc1ccc(CN2CCN(Cc3c[nH]c4ccccc34)CC2)c(OC)c1	-74*	-5	-41%
COCCn1c(SCc2cnc(-c3ccccc3)s2)nnc1-c1ccncc1	6	-5	11%
Cc1cccc(Nc2nn3c(=O)c4ccccc4nc3s2)c1	14	-1	23%
O=C(N/N=C/c1ccccc1C(F)(F)F)c1ccc(O)cc1	-11	-3	2%
c1cc2c(cc1CN1CCOCC1)OCO2	0	-28	-17%
CCN1CCc2nc(N)oc2CC1	-16	41*!	·
O=C(CCN(CCO)Cc1ccccc1)Nc1ccc(Br)cc1	?	-45	-28%
